Laboratory results reported in PubChem BioAssay AID1359 (The Scripps Research Institute Molecular Screening Center, 2008).
Where “and” joins values, the source holds several entries; their conditions need not be identical. Equal values may be shown once. Hit rate of the full screen: of about 220,000 compounds, about 970 (0.44%) were called active. Shown is part of a subset that was picked to be rich in actives. A number with no mark means an inactive call. Cut-off read from the data, not from the text of the source: active = activation above about 27%; inactive = the rest.

Each compound was assayed against Neuropeptide Y receptor type 2 (Homo sapiens) (UniProt P49146) (assay: human Y2 receptor positive modulation or activation – cell-based, primary screen (AID 1359;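 note: cells stimulated with NPY near EC25 plus isoproterenol at EC100; 0% = vehicle plus submaximal agonist and 100% = vehicle plus saturating agonist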)). Settings: cells expressing NPY-Y2, potentiator/agonist read-out; at 3.6 µM; stronger effect = higher value.
Sequence of Neuropeptide Y receptor type 2 (Homo sapiens) (P49146 whole entry, looked up): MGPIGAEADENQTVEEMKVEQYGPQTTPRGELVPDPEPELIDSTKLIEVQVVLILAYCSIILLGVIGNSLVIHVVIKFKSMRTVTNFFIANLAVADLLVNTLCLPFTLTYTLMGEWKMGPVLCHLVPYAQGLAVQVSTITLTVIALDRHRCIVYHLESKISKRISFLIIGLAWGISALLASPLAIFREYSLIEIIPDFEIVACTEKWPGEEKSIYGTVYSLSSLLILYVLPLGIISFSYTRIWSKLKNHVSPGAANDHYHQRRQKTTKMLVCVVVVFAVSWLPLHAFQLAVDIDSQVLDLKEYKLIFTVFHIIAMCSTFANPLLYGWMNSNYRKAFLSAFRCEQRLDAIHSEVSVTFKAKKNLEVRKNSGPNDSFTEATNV
`CN(C)c1ccc(CNC23CN4CN(CN(C4)C2)C3)cc1` gave an activation of 8.96%. For `NC(=O)CCC(NS(=O)(=O)c1ccc(Cl)cc1)C(=O)NCc1ccccc1Cl` (stereo not drawn), the activation was 10%. `CCCC1OC23CCCCC2C(C#N)(C#N)C1(C#N)C(=N)O3` (stereo not drawn) gave an activation of 7.5%. `C#CCOCCOCCOCCNc1nc(N2CCN(C(=O)[C@H](CCCCN)n3cc([C@@H](N)C(C)CC)nn3)CC2)nc(N2CCN(C(=O)[C@H](Cc3ccc(O)cc3)n3cc([C@@H](N)C(C)CC)nn3)CC2)n1` (stereo partly drawn) was tested, and the activation was 104% (active). For `CCOC(=O)CSc1nccc(N(C)C)c1C#N`, the activation was -3.41%. `COc1cccc2sc(N(CCCN(C)C)C(=O)C(c3ccccc3)c3ccccc3)nc12` was tested, and the activation was 95.6% (active). With `O=[N+]([O-])c1cccc(C2=NCCS2)c1` the activation was 5.16%. `COc1ccc2nc(NC(=O)c3ccc(Br)s3)sc2c1` was tested, and the activation was 11.8%. Compound `CC(C)(C)OC(=O)N/N=C/c1ccc(C(=O)O)cc1` has an activation of 10%. `CC(C)OP(=O)(OC(C)C)C(Nc1ccccc1)c1cccc([N+](=O)[O-])c1` (stereo not drawn) showed an activation of -1.74%. With `CC(=O)Nc1ccccc1OC(C)C(=O)N1CCC(C)CC1` (stereo not drawn) the activation was -7.73%. In the case of `O=C(NC(Nc1nc2ccc([N+](=O)[O-])cc2s1)(C(F)(F)F)C(F)(F)F)c1ccccc1`, the activation is reported as 61.7% (active). In the case of `Cc1ccc(NC(=O)C(=O)NCc2ccc(/C=N/NC(=O)c3c(C)nc4cc(C)ccn34)o2)cc1`, the activation is reported as 12.4%. In the case of `N/C(=N\S(=O)(=O)c1cc(C(F)(F)F)cc(C(F)(F)F)c1)c1cccs1`, the activation is reported as 46% (active). For `N#C/C(=C\N1CCOCC1)S(=O)(=O)c1ccc(Cl)cc1`, the activation was 8.91%. For `Cc1nn(-c2ccc([N+](=O)[O-])cc2)c(N)c1-c1ccccc1`, the activation was 8.55%. With `COc1ccccc1OCCNCC(O)COc1cccc2[nH]c3ccccc3c12` (stereo not drawn) the activation was 99.4% (active) and 97.9% (active). `O=C(NCCc1ccccn1)c1cc(-c2ccc(Cl)cc2)nc2ccccc12` was tested, and the activation was -15.9%. In the case of `O=C(c1c(Cl)cccc1Cl)N1CCN(c2cccc3[nH]ccc23)CC1`, the activation is reported as 6.12%. Work on `CCOC12CC(C)(C)CC(C)(CC3=C1C(=O)CC(C)(C)C3)C2` (stereo not drawn) yielded an activation of -1.87%. `CN(C)CCCN(C(=O)COc1ccccc1)c1nc2c(Cl)cccc2s1` gave an activation of -2.96%. For `CCOc1ccc(S(=O)(=O)N(CC(=O)NCC(F)(F)F)Cc2ccco2)cc1`, the activation was -4.11%. For `O=C(Cn1cnc2ccccc2c1=O)NCC1COc2ccccc2O1` (stereo not drawn), the activation was 4.37%. Work on `C/C(=N/NC(=O)c1ccn(C)n1)c1ccncc1` yielded an activation of 9.5%. `CC(C)(O)C#Cc1ccc(C(=O)N2CCC(C(N)=O)(N3CCCCC3)CC2)cc1` showed an activation of 14.8%. Compound `COC(=O)c1cc(N2CCNCC2)nc2ccccc12` has an activation of 17%. With `COc1ccc2nc(NC(=O)NC3CCCCC3)sc2c1` the activation was 42.1% (active). `CC(=O)N(CCCN(C)C)c1nc2ccc(C)cc2s1` gave an activation of -1.74%. For `CN(C)Cc1c(O)ccc2occ(C(O)c3ccccc3)c12` (stereo not drawn), the activation was 92.7% (active). For `COc1ccc(N2C(=O)C(CC(=O)Nc3ccc(F)cc3)N(CCc3cccs3)C2=O)cc1` (stereo not drawn), the activation was 4.57%. `C/C(=N\NC(=O)C(N)=O)c1ccc2c(c1)OCCO2` was tested, and the activation was -7.65%. Compound `O=C(Nc1ccc(N2CCOCC2)nc1)c1c(F)cccc1F` has an activation of -10.2%. `Cc1ccccc1-n1nnc2c(=O)oc3ccccc3c21` was tested, and the activation was 32.7% (active). Compound `CS(=O)(=O)NCc1ccc(C(=O)NCc2ccccc2)cc1` has an activation of 10.7%. Work on `CN(C)CCCSc1ccccc1NC(=O)/C=C/c1ccccc1` yielded an activation of -11.2%. Compound `CCCCNC(=S)N/N=C1\CCCCc2ccccc21` has an activation of 2.42%. With `CN(C)S(=O)(=O)c1ccc(NC(=O)COC(=O)Cn2[nH]c(=O)c3ccccc3c2=O)cc1` the activation was -2.17%. Work on `CCCN(CC(=O)Nc1ccccc1C)C(=O)c1cc(=O)[nH]c2ccccc12` yielded an activation of -12.5%. For `O=C(O)/C=C\C(=O)Nc1ccc(OCc2ccccc2)cc1`, the activation was -1.76%. For `CC(=O)c1c(-c2ccccc2)c2ccccc2[nH]c1=O`, the activation was 6.99%. `O=C(CC(O)(C(F)(F)F)C(F)(F)F)Nc1ccc(Cl)c(Cl)c1` was tested, and the activation was 52.9% (active). For `Cc1ccc(S(=O)(=O)N(Cc2ccc(Cl)cc2)c2ccccc2C(=O)NCc2cccnc2)cc1`, the activation was -13.3%. Compound `O=C(O)CCC(=O)Nc1nc2ccc([N+](=O)[O-])cc2s1` has an activation of 0.15%. `COc1ccc2[nH]c3ccc(OC)cc3c2c1` was tested, and the activation was 65.6% (active). `CCCCC(=O)Nc1cc(C)c2c(=O)oc3ccccc3c2n1` gave an activation of 1.67%. `Cc1ccc(C)c2c1cc(C)c1nnc(SCC(=O)Nc3cccc(C(=O)O)c3)n12` gave an activation of -10%. Compound `CCOC(=O)C1=C(N)N2C(=O)C(C)SC2=C(C(=O)OCC)C1c1cc(OC)c(OC)c(OC)c1` (stereo not drawn) has an activation of -1.02%. `CCOC(=O)c1[nH]ncc1CN1CCCC(C(=O)c2ccc(OC)cc2C)C1` (stereo not drawn) showed an activation of 3.33%. `Cc1nccn1CC(=O)N/N=C/c1ccc(O)c(O)c1` showed an activation of -13.1%. With `CCCCOc1ccc(-c2ncc(C(=O)OCC)c(N)n2)cc1` the activation was -4.83%. With `CCOC(=O)c1c(C)nc2c(c1C)c(=O)oc1ccccc12` the activation was -26.5%. In the case of `COc1cc(N2C(=O)c3ccccc3C2=O)c(Cl)cc1C(=O)OCC(=O)N1CCOCC1`, the activation is reported as -10.6%. `CCOc1cc(/C=N/NC(=O)OC)ccc1OCCSc1ccc(Cl)cc1` gave an activation of 3.6%. `O=C(NCCCN1CCN(Cc2ccccc2)CC1)C1CCN(S(=O)(=O)N2CCCC2)CC1` was tested, and the activation was 17.2%. In the case of `Oc1c(Cl)cc(Cl)c(Cl)c1Cc1c(O)c(Cl)cc(Cl)c1Cl`, the activation is reported as 56.1% (active). For `Cc1ccc(S(=O)(=O)/N=C(\N)c2ccc(F)cc2)cc1`, the activation was 9.83%. Work on `O=C(Nc1nncs1)c1ccccc1NS(=O)(=O)c1cccs1` yielded an activation of -3.36%. For `COc1cccc(CNn2cn[nH]c2=S)c1OCc1ccccc1`, the activation was 2.42%. `O=C(CC(=O)Nc1ccc(Cl)c(Cl)c1)N/N=C/c1ccc(O)cc1` gave an activation of 7.69%. `Cc1ccccc1CSc1nnc(-c2ccccc2)c(=O)[nH]1` showed an activation of -5.69%. In the case of `C#CCOCCOCCOCCNc1nc(N2CCN(C(=O)C(Cc3ccc(O)cc3)n3cc(C(N)CC(C)C)nn3)CC2)nc(N2CCN(C(=O)C(Cc3ccc(O)cc3)n3cc(C(N)C(C)CC)nn3)CC2)n1` (stereo not drawn), the activation is reported as -7.8%. For `C#CCOCCOCCOCCNc1nc(N2CCN(C(=O)[C@H](CCC(=O)O)n3cc(C(N)CO)nn3)CC2)nc(N2CCN(C(=O)[C@H](Cc3ccc(O)cc3)n3cc(C(N)[C@H](C)CC)nn3)CC2)n1` (stereo partly drawn), the activation was -0.84%. For `COc1ccccc1NC(=S)N1CCC(NC(=O)C23CC4CC(CC(C4)C2)C3)CC1`, the activation was 1.71%. For `CN(C)S(=O)(=O)c1ccc(NC(=O)COC(=O)c2n[nH]c3ccccc23)cc1`, the activation was 32.2% (active). `Cc1noc(COc2ccccc2OCc2onc(C)c2Cl)c1Cl` gave an activation of 0.6%. `O=C(CCC(=O)NNc1nc2ccccc2c2nc(-c3ccccc3)nn12)NCCCN1CCCC1=O` gave an activation of -1.14%. `O=C1CC(Sc2ncn[nH]2)C(=O)N1c1ccccc1` (stereo not drawn) gave an activation of -10.2%. With `c1cnc(NC2C3CC4CC(C3)CC2C4)nc1` (stereo not drawn) the activation was 2.83%. In the case of `COC(=O)c1ccc(CSc2nncn2N)cc1`, the activation is reported as 2.75%. `O=C(NC(=S)Nc1cccc2c(O)cccc12)c1cccc(Br)c1` showed an activation of -15.3%. Compound `Oc1c(Br)cc(/C=N/NC(=S)NCC2CCCO2)cc1Br` (stereo not drawn) has an activation of 5.85%. For `O=C(NC(Cc1c[nH]c2ccccc12)C(=O)N/N=C/c1ccc(Br)cc1)c1cccs1` (stereo not drawn), the activation was 17.2%. `CC1CCCCC1NC(=O)/C(C#N)=C/C=C/c1ccccc1[N+](=O)[O-]` (stereo not drawn) showed an activation of -5.09%. `COC(=O)CSc1nc2c(c(C3CC=CCC3)c1C#N)CCC2` (stereo not drawn) was tested, and the activation was -6.44%. Compound `Cn1nc(C(C)(C)C)c(NC(=O)c2sccc2Cl)c1C(C)(C)C` has an activation of -3.45%. `O=C1c2ccccc2C(=O)c2c1cccc2N1CCN(CCO)CC1` gave an activation of 7.55%. `O=C(Nc1cccc(S(=O)(=O)N2CCCCC2)c1)c1ccc2c(c1)OCO2` showed an activation of 1.87%. For `O=C(Nc1cccc(-c2nc3ccccc3[nH]2)c1)c1ccc(C(=O)Nc2cccc(-c3nc4ccccc4[nH]3)c2)cc1`, the activation was 0.29%. For `CCc1c(C)sc(NC(=O)c2cccs2)c1C(N)=O`, the activation was 18%. In the case of `O=C(CSc1ncnc2scc(-c3ccccc3)c12)NCc1ccc2c(c1)OCO2`, the activation is reported as -18.5%. For `CC(C)(C)CC(C)(C)NCC(O)COCCOc1ccc(Br)cc1` (stereo not drawn), the activation was -6.14%. Compound `CC(C)(C)n1ncc2c(=O)n(Cc3ccc(Cl)cc3)cnc21` has an activation of -23.4%. With `OC(COc1cccc2ccccc12)CN1CCN(c2ccccn2)CC1` (stereo not drawn) the activation was 58.3% (active). Work on `Cc1ccccc1OCC(O)CN1CCN(c2ccccn2)CC1` (stereo not drawn) yielded an activation of 17.9%. `CCOC(=O)c1sc2nc(C)[nH]c(=O)c2c1C` showed an activation of -3.44%. In the case of `COc1ccc(C(C[N+](=O)[O-])n2nc(C)cc2C)cc1` (stereo not drawn), the activation is reported as 12.3%. In the case of `CN(C)c1ccc(CNC2C3CC4CC(C3)CC2C4)cc1` (stereo not drawn), the activation is reported as 31.8% (active). Compound `Cc1ccnc(NC(=O)C(C)N2C(=O)c3ccccc3C2=O)c1` (stereo not drawn) has an activation of -9.95%. For `COC(=O)c1ccc(NC(=O)Nc2ccc(C)cc2)cc1`, the activation was 99.2% (active). Compound `COc1ccc2c(c1)C(SCC(=O)NCc1ccccc1)CC(C)(C)O2` (stereo not drawn) has an activation of 15.7%. Work on `C=CCn1c(SCc2cccc(F)c2)nc2cc(C(=O)N3CCC(C(N)=O)CC3)ccc2c1=O` yielded an activation of 8.55%. In the case of `CC(=O)N1C(=O)/C(=C2\SC(=S)N(NC(=O)c3ccc(O)cc3)C2=O)c2ccccc21`, the activation is reported as -3.06%. For `Cc1nn(CCOc2ccc(Br)cc2)c(C)c1[N+](=O)[O-]`, the activation was 14.5%.
